From PubChem BioAssay (NCATS)
Results filed as inconclusive are left out. Activity calls are given as the source filed them. Calls follow the shape of the dose curve; as a rule, active = well fitted inhibition curve with a large enough effect; inconclusive = small, poorly fitted or top-dose-only effect; inactive = flat fitted curve, though single readings scatter.

biological target: Calcium and integrin-binding protein 1 (Homo sapiens) (UniProt Q99828); assay: Primary qHTS for Identification of Calcium Integrin Binding Protein 1 (CIB1) Competitor (AID 1508620); settings: CIB1-GST / FITC-alphaIIb peptide fluorescence polarization; series mostly up to 114 µM; activity change, negative = inhibition: at the top concentration;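 also: GST tagged CIB1 binding a fluorescein labelled alphaIIb integrin peptide tracer; top concentration of the series differs between compounds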
Sequence (Q99828 whole entry, looked up): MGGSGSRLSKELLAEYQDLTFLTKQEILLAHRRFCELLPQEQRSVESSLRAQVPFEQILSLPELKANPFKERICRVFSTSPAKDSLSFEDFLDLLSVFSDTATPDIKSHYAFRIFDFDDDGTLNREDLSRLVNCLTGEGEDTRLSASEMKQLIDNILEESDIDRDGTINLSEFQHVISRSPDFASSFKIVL
Outline: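 CIB1-GST (1 uM final) and compound incubated 15 min at room temperature before adding FITC-alphaIIb peptide tracer (100 nM final). Competition for binding read by fluorescence polarization (ex 480, em 540) after another 15 min at room temperature.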
% is scaled to controls: 0 for no effect and ±100 for the full control effect.

SMILES	activity change, negative = inhibition	Potency
CC(=O)c1cccc(NC(=O)c2cnn3c(C)cc(C)nc23)c1	3.09% (inactive)	–
Fc1ccc(-c2noc(CCCCSc3nnc(-c4cccc5ccccc45)o3)n2)cc1	–	inactive
CC1(C)CC(=O)C2=C(C1)NC(Nc1nc3ccccc3o1)=NC21CCCC1	4.95% (inactive)	–
O=C(O)c1ccc(S(=O)(=O)N[C@H](Cc2ccccc2)C(=O)O)cc1	-2.66% (inactive)	–
O=C(O)c1ccc2c(c1)C(=O)N([C@H](Cc1ccc(F)cc1)C(=O)O)C2=O	1.64% (inactive)	–
COc1cc(-c2ccc3ncnc(NCc4cccs4)c3c2)cc(OC)c1OC	-3.42% (inactive)	–
NC(=O)C1CCN(c2nc(-c3ccc(N)cc3)cs2)CC1	-2.43% (inactive)	–
O=C(NC1CCCc2c1cnn2-c1ccc(F)cc1F)c1cnon1 (configuration not stated)	-2.39% (inactive)	–
CC1=C(C(=O)Nc2ccc(C)cc2)C(c2ccccc2Br)N=C(Nc2nc3ccccc3o2)N1 (configuration not stated)	3.81% (inactive)	–
Cc1ccc(S(=O)(=O)Nc2cccc(C(=O)Nc3nc(-c4ccc(Cl)cc4)cs3)c2)cc1	3.99% (inactive)	–
Cc1cc(C)n2ncc(C(=O)NC3CCC(C(C)(C)C)CC3)c2n1 (configuration not stated)	–	inactive
CN1CCN(C(=O)c2cccc(-c3ccc(CNc4ccc(N5CCN(C(=O)OC(C)(C)C)CC5)cc4)o3)c2)CC1	-2.72% (inactive)	–
COc1ccc(C2=Nn3c(nnc3-c3cc(OC)cc(OC)c3)SC2)cc1	5.21% (inactive)	–
O=C1c2ccccc2NC(c2ccc(-c3cccc(Cl)c3)o2)N1O (configuration not stated)	-13.2% (inactive)	–
CCc1nn2c(=O)cc(N3C(C)CNCC3C)nc2s1 (configuration not stated)	0.291% (inactive)	–
Cc1ccc2nc3sc(C(=O)NC4CCCCC4)cc3cc2c1	3.64% (inactive)	–
Cc1c(C(=O)OCC2CCCCO2)[nH]c2c1C(=O)CC(c1ccco1)C2 (configuration not stated)	-21.8% (inactive)	–
